Compound activity from PubChem.
A selection: hits, their analogues and other compounds. The true share with any hit is near 7.4%.
ELG1 genotoxic: qHTS screen for small molecules that induce genotoxicity in human embryonic kidney (HEK293T) cells expressing luciferase-tagged ELG1. HEK293T ELG1-luciferase reporter, luminescence, 16 h. Potency, µM (titrated, usually from 46 µM), actives largely listed as activators. 1.3% of 330,000 active; also: nearly all actives have a fitted effect of over 60% in size
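DMSO vehicle served as control against compound-treated ELG1-luciferase HEK293T cells; exposure lasted 16 hr at 37 °C and 5% CO2, followed by ONE-Glo luminescence detection after 30 min.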
SMN2 splice up: qHTS Assay for Enhancers of SMN2 Splice Variant Expression. HEK293 SMN2-luciferase splicing reporter, luminescence, 30-36 h. Potency, µM (top dose mostly 46.1 µM), usual class: activators. 2.8% of 210,000 active. AID 1458, 2008; also: nearly all actives have a fitted effect of over 55% in size
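HEK293 cells carry an SMN2 minigene-luciferase reporter in which exon 7 inclusion puts luciferase in frame. Cells were seeded at 2000 cells/well, attached for 10-12 hours, then exposed to compounds for 30-36 hours at 37C before ONE-Glo luminescence.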
Rab9 prom act: qHTS Assay for Rab9 Promoter Activators; 2.8% of 320,000 active; AID 485297, 2010; Potency, µM (top dose mostly 9.22 µM), actives largely listed as activators; Huh7 Rab9 promoter-luciferase reporter, luminescence, 24 h; also: nearly all actives have a fitted effect of over 60% in size
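Cells were plated at 1500 per well in reduced-serum medium with 10% FBS and left 2 h. Compound in DMSO was then added for 24 h at 37 °C. Reporter signal was read by luminescence after 10 min with luciferase detection reagent.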
NPC1 prom act: qHTS Assay for NPC1 Promoter Activators; Huh7 NPC1 promoter luciferase reporter, 24 h; 2.4% of 320,000 active; Potency, µM (doses to about 9.22 µM), hits mostly activators; also: nearly all actives have a fitted effect of over 60% in size
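Huh7 cells stably carrying NPC1 promoter–luciferase, plated in Opti-MEM with 10% FBS for 2 h, were exposed to compound in DMSO for 24 h at 37 °C; luciferase reagent was added for 10 min and luminescence read.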
FLuc modulator: qHTS profiling assay for firefly luciferase inhibitor/activator using purifed enzyme and Km concentrations of substrates (counterscreen for miR-21 project); Luciferin 4-monooxygenase (Photinus pyralis), P08659; purified FLuc, Km substrates, luminescence inhibition; Potency, µM (titrated, usually from 57.5 µM), actives largely listed as inhibitors; 6.9% of 360,000 active; AID 588342, 2011; also: nearly all actives have a fitted effect of over 55% in size
Target sequence (P08659 whole entry, looked up): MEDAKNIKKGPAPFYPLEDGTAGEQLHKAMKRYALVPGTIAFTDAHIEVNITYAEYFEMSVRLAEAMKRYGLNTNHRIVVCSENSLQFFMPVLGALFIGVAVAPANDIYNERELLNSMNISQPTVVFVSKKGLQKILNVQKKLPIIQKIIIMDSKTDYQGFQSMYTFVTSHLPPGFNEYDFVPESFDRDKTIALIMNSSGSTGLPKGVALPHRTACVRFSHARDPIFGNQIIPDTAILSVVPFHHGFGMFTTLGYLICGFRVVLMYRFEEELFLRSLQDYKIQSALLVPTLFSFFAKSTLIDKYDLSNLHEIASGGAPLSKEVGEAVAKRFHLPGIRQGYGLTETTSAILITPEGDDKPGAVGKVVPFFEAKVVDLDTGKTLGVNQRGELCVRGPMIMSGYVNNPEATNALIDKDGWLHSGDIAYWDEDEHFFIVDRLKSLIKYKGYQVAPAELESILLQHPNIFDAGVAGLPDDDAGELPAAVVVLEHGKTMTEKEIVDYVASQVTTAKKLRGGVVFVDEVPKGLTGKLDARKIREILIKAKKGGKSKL
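Purified P. pyralis luciferase, 10 nM final, with Km-level 10 uM D-luciferin and 10 uM ATP in 50 mM Tris acetate pH 7.5, 10 mM Mg acetate, 0.01% Tween-20, 0.05% BSA; 6-point qHTS titration about 60 µM downward; luminescence read.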
Large screens that a line does not name were inactive. Calls follow the shape of the dose curve; as a rule, active = well fitted curve in the direction sought with a large enough effect; inconclusive = small, poorly fitted or top-dose-only effect, or another doubt; inactive = no such curve, though single readings can be large; an effect the other way counts as inactive or inconclusive.

Cc1ccccc1C(=O)Nc1ccc(O)cc1C(=O)O	FLuc modulator inconclusive
Cc1cc(C)cc(N(CC(=O)NCCc2ccc(Cl)cc2)S(=O)(=O)c2c(C)noc2C)c1	none (no result: ELG1 genotoxic, Rab9 prom act, NPC1 prom act)
COc1ccc2c(CNCc3cccs3)c(C(=O)O)n(Cc3ccccc3F)c2c1	none (no result: ELG1 genotoxic, SMN2 splice up, Rab9 prom act, NPC1 prom act)
CCc1ccc(/C=C2/SC(=S)N(CCC(=O)Nc3cccc(C(=O)O)c3)C2=O)cc1	ELG1 genotoxic inconclusive, NPC1 prom act inconclusive, FLuc modulator 2.1µM (no result: SMN2 splice up)
CC(=O)Oc1cccc(C(=O)Nc2ccc(NC(=O)c3cccs3)cc2)c1	ELG1 genotoxic inconclusive, Rab9 prom act inconclusive, NPC1 prom act 4.5µM (no result: SMN2 splice up)
O=C(NCCOc1ccccc1)c1ccc2c(c1)OCO2	ELG1 genotoxic inconclusive, SMN2 splice up 2.5µM, Rab9 prom act 0.28µM, NPC1 prom act 0.28µM, FLuc modulator 0.76µM
N#C/C(=C\c1ccc(OC(=O)c2cccs2)cc1)c1nc2ccccc2[nH]1	ELG1 genotoxic inconclusive, SMN2 splice up 11.2µM, FLuc modulator inconclusive
Cc1ccc(NC(=O)c2cccs2)cc1	ELG1 genotoxic 13µM, SMN2 splice up inconclusive, Rab9 prom act 2.5µM, NPC1 prom act 2.5µM, FLuc modulator 12µM
CC1CCCN(C(=O)CSc2nnc(-c3cccs3)o2)C1 (stereo not given)	ELG1 genotoxic inconclusive, Rab9 prom act 3.5µM, NPC1 prom act 2.5µM, FLuc modulator 21µM (no result: SMN2 splice up)
Oc1ccc(N=Nc2ccc3ccccc3c2)cc1	ELG1 genotoxic 2.3µM, Rab9 prom act inconclusive, NPC1 prom act 3.5µM, FLuc modulator 1.1µM (no result: SMN2 splice up)
CCNC(=O)c1c(O)c2c([nH]c1=O)CCCC2	none (no result: SMN2 splice up)
CCCCCn1c(CCNC(=O)c2cccc(C)c2)nc2ccccc21	none (no result: ELG1 genotoxic, Rab9 prom act, NPC1 prom act)
Cc1c(C(=O)N(C)C)sc2c1c(=O)n(-c1ccccc1C(F)(F)F)c(=O)n2Cc1ccccc1C#N	none (no result: ELG1 genotoxic, SMN2 splice up, Rab9 prom act, NPC1 prom act)
Cc1ccc(N/N=C(\C#N)C(=N)N2CCCCC2)cc1	ELG1 genotoxic inconclusive, Rab9 prom act 0.5µM, NPC1 prom act 0.45µM, FLuc modulator 5.4µM (no result: SMN2 splice up)
COc1cc(N=Nc2ccccc2C(=O)O)ccc1O	FLuc modulator inconclusive (no result: SMN2 splice up)
Cc1ccc(N/N=C2\CC(=O)c3ccccc32)cc1Cl	ELG1 genotoxic inconclusive, FLuc modulator 9.5µM (no result: SMN2 splice up)
Cc1cc(NC(=O)n2ncc3c(C)cccc32)ccc1Br	none (no result: ELG1 genotoxic, SMN2 splice up, Rab9 prom act, NPC1 prom act)
O=C(CCN1C(=O)/C(=C/c2cccs2)SC1=S)N1CCCCC1	FLuc modulator 15µM (no result: SMN2 splice up)
O=C(CCN1C(=O)c2ccccc2C1=O)Nc1ccc(-c2nc3ccccc3o2)cc1	ELG1 genotoxic 1.46µM, SMN2 splice up 8.91µM, Rab9 prom act 1.41µM, NPC1 prom act 2.24µM
CC1CCN(c2oc(-c3ccccc3Cl)nc2C#N)CC1	ELG1 genotoxic inconclusive, Rab9 prom act inconclusive, NPC1 prom act inconclusive, FLuc modulator 11µM (no result: SMN2 splice up)
COc1cc(/C=N\NC(C)=O)ccc1OC/C=C/c1ccccc1	none (no result: SMN2 splice up)
O=S(=O)(N/N=C1\CC(c2ccccc2)Oc2ccccc21)c1ccccc1 (stereo not given)	none
COc1ccc(Cl)cc1Nc1nc(-c2sc(NC(=O)c3ccco3)nc2C)cs1	FLuc modulator inconclusive
O=C(CC(SCCO)c1ccc2c(c1)OCO2)c1cccs1 (stereo not given)	ELG1 genotoxic inconclusive, Rab9 prom act 4µM, NPC1 prom act inconclusive, FLuc modulator 13µM
c1ccc2c[n+](CCCC[n+]3ccc4ccccc4c3)ccc2c1	none (no result: ELG1 genotoxic, Rab9 prom act, NPC1 prom act, FLuc modulator)
O=C(c1ccccc1)n1ccc(-c2cnc(-c3ccccc3)s2)n1	ELG1 genotoxic 1.6µM, SMN2 splice up 3.5µM, Rab9 prom act 1.6µM, NPC1 prom act 1.4µM, FLuc modulator 4.3µM
Cc1ccnc(NC(=O)c2ccc3c(c2)C(=O)N(CC2CCCO2)C3=O)c1 (stereo not given)	FLuc modulator 21µM
Cc1ccc(Nc2nc(C)cs2)cc1	ELG1 genotoxic 21µM, SMN2 splice up 8.9µM, Rab9 prom act inconclusive, NPC1 prom act inconclusive, FLuc modulator 13µM
CCOC(=O)N1CCc2c(sc3c2c(=O)n(Cc2ccccc2)c(=O)n3CC(=O)Nc2ccc(C)c(C)c2)C1	none (no result: ELG1 genotoxic, Rab9 prom act, NPC1 prom act)
O=C(CCS(=O)(=O)c1cccc2nsnc12)Nc1ccc(F)cc1	none (no result: ELG1 genotoxic, Rab9 prom act, NPC1 prom act)
CCOC(=O)c1c(C)[nH]c(C)c1S(=O)(=O)NCC(=O)Nc1cccc(SC)c1	none (no result: ELG1 genotoxic, SMN2 splice up, Rab9 prom act, NPC1 prom act)
c1ccc2c(c1)nc(Nc1ccc(N3CCCCC3)cc1)c1nncn12	FLuc modulator 4.8µM (no result: SMN2 splice up)
Nc1nc(N2CCN(C(=O)c3ccco3)CC2)nc2ccc(Br)cc12	ELG1 genotoxic inconclusive, SMN2 splice up 7.9µM, Rab9 prom act 1.1µM, NPC1 prom act 2µM, FLuc modulator 9.5µM
O=[N+]([O-])c1ccc(NCc2ccc(Cl)cc2)nc1	ELG1 genotoxic inconclusive, Rab9 prom act inconclusive, NPC1 prom act inconclusive, FLuc modulator 15.1µM (no result: SMN2 splice up)
